Screens: PubChem BioAssay, National Center for Advancing Translational Sciences (NCATS)
Sampled rows, rich in hits. Any-hit rate of the full collection: about 10%.
Six1-Eya2 inh – Six1/Eya2 interaction inhibition; activity change, % (test concentration not listed); actives 0.56% (n = 360,000); Q15475+O00167; AlphaScreen GST-Six1/His-Eya2 binding, biochemical; stronger effect = lower value; in the data active means activity change below about -65%; inconclusive means mostly about -30% to -63%; further: on the % scale 0 is the no-effect control and ±100 the full control effect
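AlphaScreen luminescence read after one hour at 37 °C in darkness. Pin-transferred compounds met GST-Six1 and His-Eya2 protein (5X stock 250 nM/500 nM) plus glutathione donor and Ni-chelate acceptor beads (5X, 50 ug/mL).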
G9a block – G9a (human) methyltransferase inhibition. Q96KQ7. G9a H3K9 monomethylation, AlphaScreen, 2 h. Potency, µM (titrated, usually from 102 µM), for the others: at the top dose activity, negative = inhibition, usual class: inhibitors. actives 8.8% (n = 350,000). AID 504332; further: potency means the concentration at half of the fitted maximal effect; on the % scale 0 is the no-effect control and ±100 the full control effect; nearly all actives have a fitted effect of over 75% in size
Target sequence (Q96KQ7 913-1193 limits assumed): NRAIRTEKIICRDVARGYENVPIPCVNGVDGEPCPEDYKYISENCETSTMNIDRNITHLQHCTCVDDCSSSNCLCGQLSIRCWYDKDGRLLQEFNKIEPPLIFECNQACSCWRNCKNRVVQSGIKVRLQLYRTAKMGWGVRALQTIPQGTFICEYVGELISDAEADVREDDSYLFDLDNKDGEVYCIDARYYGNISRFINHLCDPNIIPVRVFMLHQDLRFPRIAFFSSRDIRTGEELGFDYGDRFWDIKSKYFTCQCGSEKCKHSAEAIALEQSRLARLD
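Chemiluminescent proximity detection of H3K9 monomethylation, read after 10 min bead incubation in the dark. Reaction: 20 nM G9a, 500 nM biotin-H3K9 peptide, 20 uM SAM cofactor, 2 h, room temperature, following 15 min enzyme-compound preincubation.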
BAZ2B inh – blocks human BAZ2B; Potency, µM (highest dose often 114 µM), for the others: top-dose activity change, negative = inhibition, usual class: inhibitors; Q9UIF8; actives 4.4% (n = 360,000); AlphaScreen BAZ2B-H3K14Ac peptide displacement; further: potency means the concentration at half of the fitted maximal effect; on the % scale 0 is the no-effect control and ±100 the full control effect; nearly all actives have a fitted effect of over 60% in size
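BAZ2B 50 nM plus b-H3(5-23)K14Ac 50 nM, PBS pH 7.4/0.01% Tween-20, 30 min RT; compound added (max 110 uM), 30 min RT; streptavidin donor/Ni-chelate acceptor beads 10 ug/mL final, 20 min dark; AlphaScreen read.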
JMJD2A Tudor inh – inhibitors of human JMJD2A Tudor domain; Potency, µM (doses to about 114 µM), for the others: at the top dose activity change, negative = inhibition, most hits filed as inhibitors; actives 4.4% (n = 390,000); AlphaScreen JMJD2A-Tudor / H3K4me3 peptide binding; AID 504339; further: potency means the concentration at half of the fitted maximal effect; on the % scale 0 is the no-effect control and ±100 the full control effect; nearly all actives have a fitted effect of over 50% in size
CtBP-E1A inh – inhibitors of CtBP/E1A interaction | AlphaScreen GST-E1A/His-CtBP binding, 1536-well; stronger effect = lower value | activity change, % (test concentration not listed) | actives 0.49% (n = 340,000); in the data active means activity change below about -65%; inconclusive means mostly about -30% to -63%; further: on the % scale 0 is the no-effect control and ±100 the full control effect
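AlphaScreen with 125 nM GST-E1A and 125 nM His-CtBP (5X stocks) in Tris pH 8.0, 300 mM NaCl, BSA, Tween 20, TCEP. Compounds preincubated 2 h at 37 deg C, then glutathione donor/nickel acceptor beads added for 1 h at 37 deg C in dark.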
HP1b chromo inh – inhibitors of HP1-beta chromodomain binding to methylated histone tails | P83916 | AID 540317 | Potency, µM (highest dose often 114 µM), for inactives: at the highest dose activity change, negative = inhibition, actives largely listed as inhibitors | actives 0.56% (n = 390,000) | AlphaScreen HP1-beta / biotin-H3K9me3 peptide binding; further: potency means the concentration at half of the fitted maximal effect; nearly all actives have a fitted effect of over 70% in size
Target sequence (P83916 whole entry, looked up): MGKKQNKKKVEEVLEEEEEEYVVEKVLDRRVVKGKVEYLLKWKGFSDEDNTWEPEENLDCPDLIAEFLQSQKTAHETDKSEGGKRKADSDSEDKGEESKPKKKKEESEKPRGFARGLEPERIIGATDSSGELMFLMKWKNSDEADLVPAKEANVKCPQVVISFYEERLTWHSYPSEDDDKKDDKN
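AlphaScreen: HP1-beta (50 nM) preformed 30 min with biotin-H3(1-18)K9me3 peptide (50 nM) in PBS pH 7.4, 0.01% Tween-20. Compound added for 30 min at RT, then streptavidin donor/nickel chelate acceptor beads (10 ug/mL) for 30 min.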
* = called active by the depositor; u = inconclusive; x = no result shown; [ ] = remark or other dose. Unless noted, the call rests on the fitted dose curve; in most records, active means well fitted inhibition curve with a large enough effect; inconclusive means small, poorly fitted or top-dose-only effect; inactive means no such curve, though single readings can be large or run the other way.

SMILES	Six1-Eya2 inh	G9a block	BAZ2B inh	JMJD2A Tudor inh	CtBP-E1A inh	HP1b chromo inh
COc1cc2c(cc1NC(=O)COc1ccc(Br)cc1C)oc1ccccc12	x	26.4%[59 µM]	4.6%	-16.2%	x	27.7%
CCCCCn1c(=O)[nH]c2cc(C(=O)Nc3cc(OC)cc(OC)c3)ccc2c1=O	x	2.1%[59 µM]	-0.8%	-12.6%	x	18.1%
CC(=O)c1c[nH]c(C(=O)Nc2ccc(N3CCCCCC3)cc2)c1	-28.1	-11.6%[2.33 µM]	35.5µM*	35.5µM*	-23.8	u
CC(=O)Nc1ccc(SCc2ncc(-c3ccccc3)o2)cc1	4.9	50.1µM*	-18.9%	-21.0%	1.8	9.1%
COc1ccccc1CN1CC(C(=O)N(C)Cc2ccc(C)o2)CCC1=O (centres undefined)	-0.4	35.5µM*	-18.8%	-8.3%	3.4	22.5%
C[N+]1(CC(=O)OCCCc2ccccc2)CCOCC1	6.4	70.8µM*	44.7µM*	50.1µM*	-0.6	19.8%
COc1ccc(OC)c(NC(=O)CCN2CCN(Cc3ccccc3)CC2)c1	-2.2	50.1µM*	-9.2%	-31.3%	4.2	13.9%
CCOC(=O)c1ccc(Nc2ncccc2[N+](=O)[O-])cc1	-29.9	x	7.94µM*	u	-21.3	u
Cc1cccc(NC(=O)/C=C/c2ccc([N+](=O)[O-])s2)c1	-5.1	7.8%[59 µM]	-6.8%	-19.2%	11.0	20.2%
O=c1c2ccccc2cnn1Cc1n[nH]c(=S)n1-c1ccccc1	5.0	7.94µM*	5.8%	25.1µM*	4.3	27.9%
O=C(Nc1ccc2oc(-c3ccc(Br)cc3)nc2c1)c1cc2ccccc2o1	x	4.2%[59 µM]	3.8%	-7.8%	x	33.0%
COc1ccccc1NC(=S)NC(=O)C(C)(C)C	-2.8	39.8µM*	-2.0%	-23.1%	0.5	15.4%
Cc1ccc2nc(-c3cccc(NC(=O)CSc4ccc(Cl)cc4)c3)oc2c1	x	14.7%[59 µM]	-2.4%	-8.2%	x	33.4%
C=CCN1C=C2C(=O)C(C)(OC(=O)c3cccs3)C(=O)C=C2C=C1CCCC(=O)OC (centres undefined)	-0.7	-6.0%[12.7 µM]	79.4µM*	-28.6%	-2.6	11.2%
O=C(COC(=O)c1ccc(-c2ccc([N+](=O)[O-])cc2)o1)NC(=O)NC12CC3CC(CC(C3)C1)C2	-26.9	u	u	u	u	u
COc1ccc(Br)cc1C(=O)CCC(=O)OCC(=O)Nc1cc(C(N)=O)cc(C(N)=O)c1	u	u	-20.3%	-2.4%	-69.9*	16.7%
CCCCN(C)CCNC(=O)c1c(C)oc2ncnc(N3CCOCC3)c12	x	-5.8%[59 µM]	12.0%[57.1 µM]	-26.5%	x	-2.5%
CCCCc1ccc(NC(=O)c2cc(-c3ccc(C)c(F)c3)on2)cc1	x	-10.3%[59 µM]	-7.5%	-23.8%	x	0.8%
CC(C)CC(COCc1ccc([N+](=O)[O-])cc1)N1CCN(C(=O)c2ccc(C(F)(F)F)cc2)CCC1=O (centres undefined)	-8.1	50.1µM*	u	-19.9%	-4.5	25.4%
CC(C(=O)N(C)C1CCS(=O)(=O)C1)N1C(=O)/C(=C/c2ccco2)SC1=S (centres undefined)	-14.6	44.7µM*	56.2µM*	50.1µM*	-15.2	u
CC(C)C(=O)Nc1nc(-c2ccc3c(c2)CCN3C(=O)C2CC2)cs1	-1.4	u	-16.2%	-0.4%	-6.0	5.8%
Cc1nc2nc(NCc3ccc(Cl)cc3)[nH]n2c(=O)c1Cc1ccccc1	x	u	-8.5%	-16.3%	x	27.6%
COc1ccc(C(=O)N/C(=C\c2ccco2)C(=O)NCCCn2ccnc2)cc1	11.3	-41.2%[59 µM]	u	-28.3%	4.7	4.5%
